From PubChem
Compounds with a hit are over-represented: about 8% of the library has one in this group of screens.
TSHR antag – antagonists of human thyroid stimulating hormone receptor; activity change, negative = inhibition, % at 11.5 µM; P16473; TSHR-expressing cells, TSH-stimulated cAMP HTRF, 2 h; active compounds read low; 330,000 tested, 0.2% active; AID 504810;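 active = activity change below a set negative limit, meaning inhibition stronger than a set level, cut at about -70% in these data; inconclusive = activity change between two set negative limits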
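Antagonism was scored as loss of TSH-driven cAMP in TSHR cells, stimulated with 4nM TSH (EC80) for 2 hours at 37 deg C and detected by homogeneous HTRF competition immunoassay.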
Gal4-VP16 FLuc – counter-screen for ROR gamma inhibitors: Gal4-VP16 reporter. Potency, µM (highest dose often 53.6 µM), usual class: inhibitors. 310,000 tested, 3.5% active. Drosophila S2 Gal4-VP16 UAS-luciferase, luminescence, 20 h. AID 2546;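 also: Gal4-VP16 expression switched on by copper sulfate through the metallothionein promoter; nearly all actives have a fitted effect of over 50% in size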
RORgamma inh – ROR gamma (mouse) transcription inhibition; Drosophila S2 Gal4-RORgamma UAS-luciferase reporter, 20 h; Potency, µM (highest dose often 53.6 µM), most hits filed as inhibitors; 310,000 tested, 5.4% active; AID 2551; also: nearly all actives have a fitted effect of over 60% in size
Target sequence (P51450 whole entry, looked up, the tested form may be a part): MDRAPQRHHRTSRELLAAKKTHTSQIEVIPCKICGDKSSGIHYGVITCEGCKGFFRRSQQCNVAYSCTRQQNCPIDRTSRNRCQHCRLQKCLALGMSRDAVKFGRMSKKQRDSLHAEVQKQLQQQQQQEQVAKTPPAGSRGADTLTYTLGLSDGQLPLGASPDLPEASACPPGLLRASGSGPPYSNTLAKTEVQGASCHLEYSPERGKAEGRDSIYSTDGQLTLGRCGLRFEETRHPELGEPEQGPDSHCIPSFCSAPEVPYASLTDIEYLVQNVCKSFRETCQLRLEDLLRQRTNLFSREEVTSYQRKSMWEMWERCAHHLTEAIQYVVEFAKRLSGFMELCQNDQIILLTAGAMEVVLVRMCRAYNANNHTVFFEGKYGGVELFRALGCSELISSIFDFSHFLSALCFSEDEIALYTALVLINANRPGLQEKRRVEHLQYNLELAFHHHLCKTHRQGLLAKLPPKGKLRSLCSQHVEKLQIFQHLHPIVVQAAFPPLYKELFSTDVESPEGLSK
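Schneider cells (Drosophila), stable Gal4 DBD–ROR gamma + UAS-luc; 1 hr cmpd preincubation; Cu2+ induction 700 uM final; 20 hr ambient; luminescence.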
FBPA coupling cs – inhibits coupling enzyme system, counter-screen for aldolase hits; coupling enzyme system counterscreen, AmpLite Red fluorescence; activity change, negative = inhibition, % at 58.2 µM, hits read low; 290,000 tested, 0.67% active; AID 2472; in the data active = activity change below about -30%
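Final compound at 57.5 uM, incubated 10 min at RT with coupling enzyme reagent (glyceraldehyde-3-phosphate), then 20 min with substrate and AmpLite Red detection. Fluorescence read at 525/598 nm; tests interference with the coupling assay, not aldolase inhibition.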
ELG1 repair inh – inhibitors of ELG1-dependent DNA repair in HEK293T cells; HEK293T ELG1-luciferase reporter, luminescence, 16 h; DNA damage induced by 5-fluorouridine; Potency, µM (titrated, usually from 46.1 µM), actives largely listed as inhibitors; 330,000 tested, 2.3% active; AID 504467; also: nearly all actives have a fitted effect of over 55% in size
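HEK293T cells expressing luciferase-tagged ELG1 (2,000/well) received 5-Fluorouridine plus compound or DMSO for 16 hr at 37 °C. Luciferase was read by ONE-Glo luminescence after 30 min at room temperature.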
Hits are given with their value; – = inactive; ? = inconclusive; · = not tested or not shown; [ ] = another dose, or the depositor's remark. Unless noted, calls follow the shape of the dose curve; as a rule, active = well fitted curve in the direction sought with a large enough effect; inconclusive = small, poorly fitted or top-dose-only effect, or another doubt; inactive = no such curve, though single readings can be large; an effect the other way counts as inactive or inconclusive.

SMILES	TSHR antag	Gal4-VP16 FLuc	RORgamma inh	FBPA coupling cs	ELG1 repair inh
O=C(CBr)N1CCc2ccccc2C(c2ccccc2)C1 (stereo not given)	–	–	?	–	–
O=C(c1cc2ccccc2oc1=O)N(Cc1ccccc1F)C1CCS(=O)(=O)C1 (stereo not given)	–	–	–	–	?
O=C(COc1ccc2ccccc2c1)N[C@@H](C(=O)O)c1ccc(O)cc1	–	–	–	–	–
Cc1cc(C)nc(Nc2ncc(O)n2-c2ccc(C)c(Cl)c2)n1	–	?	11.2µM	–	?
O=C(CCN1C(=O)c2ccccc2C1=O)NC(=S)Nc1cccc(Cl)c1	–	?	11µM	–	–
CCOC(=O)Nc1oc2ccccc2c(=O)c1CN1CCOCC1	–	–	–	–	10µM
Cc1cccc(N=Nc2ccc(O)c3ncccc23)c1	–	0.0355µM	0.112µM	–	?
Cc1ccc(NC(=S)c2ccncc2)c(C)c1	–	–	?	–	–
CC(C)(C)c1cc(C(=O)Nc2ccc(F)cc2)n(Cc2ccc(F)cc2)n1	–	?	11.2µM	–	?
CCN1CCC2(CC1)N=C(c1ccc(F)cc1)C(=S)N2	–	–	12.6µM	–	–
Nc1cccc(N)c1	·	–	–	·	·
CC(=O)c1ccc(N2CCN(S(=O)(=O)c3ccc4c5c3CC(=O)N5CC(C)S4)CC2)cc1 (stereo not given)	–	–	–	–	–
O=C(CNC(=O)c1ccccc1)N/N=C/c1cc(Br)ccc1O	–	7.1µM	2.5µM	–	–
C=Cc1ccccc1	·	–	–	·	·
CC(=O)c1ccc(N(CC(=O)NC2CCCC2)C(=O)CNC(=O)c2ccco2)cc1	–	–	–	–	–
COCCn1nnnc1CN(Cc1cc2cc(OC)c(OC)cc2[nH]c1=O)C1CCCC1	–	–	–	–	?
NS(=O)(=O)c1ccc(Sc2nc3ccccc3s2)c([N+](=O)[O-])c1	–	10µM	–	–	–
Cc1cc(C(C)(C)C)oc1C(=O)N(CC(=O)NC1CCCC1)c1c(C)cccc1C	–	–[0.365 µM]	–	–	–
Cc1ccc(CSc2ncnc3onc(C)c23)cc1	–	–	–	–	–
c1ccc(-c2nc(-c3ccccn3)no2)cc1	–	2µM	2.24µM	–	?
NS(=O)(=O)C#Cc1ccccc1	–	?	5.6µM	–	·
CCN(CC)C(=O)c1ccc2c(=O)n(CCOC)c(=S)[nH]c2c1	–	–	–	–	?
Cc1cccc(OCc2nnc(-c3ccc(F)cc3)o2)c1	–	·	·	·	?
CCOC(=O)c1nn(-c2ccc(F)cc2)c(=O)cc1OCC(=O)Nc1ccc(OCC)cc1	–	·	·	·	–
COCc1nnc(NC(=O)c2ccc(S(=O)(=O)N3CCCC3)cc2)o1	–	11.2µM	4.47µM	–	–
SMILES	TSHR antag	Gal4-VP16 FLuc	RORgamma inh	FBPA coupling cs	ELG1 repair inh
COc1ccc(NC(=S)Nc2ncccc2C)c(OC)c1	–	10µM	3.16µM	–	?
CCN(CC(=O)Nc1ccc2c(c1)OCCO2)C(=O)c1ccc(C(F)(F)F)cc1	–	·	·	·	?
CCCN(CC(=O)Nc1ccccc1OC)C(=O)c1nc2nc(C)ccn2n1	–	·	·	·	–
C=CCOc1ccc(C(=O)Nc2ncn[nH]2)cc1	–	–	11µM	–	–
CCc1nnc(NC(=O)c2cc(-c3ccccn3)nc3ccc(Br)cc23)s1	–	?	20µM	–	–
Cc1onc(-c2ccccc2)c1C(=O)NN1CCOCC1	–	·	·	·	–
Cc1c(CC(=O)N2CCN(C(=O)C3COc4ccccc4O3)CC2)c(=O)oc2cc(O)ccc12 (stereo not given)	–	–	–	–	0.731µM
S=C(NCc1ccco1)Nc1ccc(Cl)c(Cl)c1	–	15.8µM	12.6µM	–	–
